# Assay results taken from the supplement of paper PMC12339681.
# Where a name gives a salt, the structure may show the parent alone.
# System: PBMC-derived induced microglia-like cells (piMGLC)
# Assay: synaptosome phagocytic index relative to DMSO control (fraction of DMSO); higher = more phagocytosis
# Conditions: concentration: 10 uM (2 uM for compounds listed in Table S2); pretreatment time: 24 h; assay time: 3 h
row,SMILES,synaptosome phagocytic index
1,Cc1cc(NS(=O)(=O)c2ccc(N)cc2)no1 [Sulfamethoxazole],1.17
2,O=c1c(-c2ccc(O)cc2)coc2cc(O)ccc12 [Daidzein],0.94
3,Nc1cc(C(F)(F)F)c(-c2cc(N3CCOCC3)nc(N3CCOCC3)n2)cn1 [Buparlisib_(Hydrochloride)],0.429
4,CC(C)(O/N=C(\C(=O)N[C@@H]1C(=O)N2C(C(=O)[O-])=C(C[n+]3ccccc3)CS[C@H]12)c1csc(N)n1)C(=O)O [Ceftazidime],1.05
